In paper PMC11006913 one finds binding signal data, which are given here for eleven sequences.

Holding throughout (test): PBM; 200 nM protein, PBS
Holding throughout (conditions): dsDNA, one strand shown

Assay [1] addresses HESX1 (Homo sapiens, UniProt Q9UBX0 95-180, R165K).
Assay [2] has as its target HESX1 (Homo sapiens, UniProt Q9UBX0 95-180).
Assay [3] addresses PROP1 (Homo sapiens, UniProt O75360 56-141).
The target of assay [4] is HESX1 (Homo sapiens, UniProt Q9UBX0 95-180, R109Q).
Assay [5] addresses PROP1 (Homo sapiens, UniProt O75360 56-141, R99H).
Assay [6] concerns the target HESX1 (Homo sapiens, UniProt Q9UBX0 95-180, P111T).
The target of assay [7] is PROP1 (Homo sapiens, UniProt O75360 56-141, F88S).
Assay [8] addresses HESX1 (Homo sapiens, UniProt Q9UBX0 95-180, F115L).
The target in assay [9] is VAX1 (Homo sapiens, UniProt Q5SQQ9 86-172).
Assay [10] has as its target VAX1 (Homo sapiens, UniProt Q5SQQ9 86-172, T142I).
For assay [11], the target named is VAX1 (Homo sapiens, UniProt Q5SQQ9 86-172, K157R).
In assay [12] the target is ALX3 (Homo sapiens, UniProt O95076 139-225, N203Q).
The target in assay [13] is ALX3 (Homo sapiens, UniProt O95076 139-225).
For assay [14], the target named is ALX3 (Homo sapiens, UniProt O95076 139-225, L168Q).
Assay [15] concerns the target ALX3 (Homo sapiens, UniProt O95076 139-225, L168V).
Assay [16] addresses ALX3 (Homo sapiens, UniProt O95076 139-225, N203S).

Chain of PROP1 (Homo sapiens, UniProt O75360 56-141) (O75360 56-141): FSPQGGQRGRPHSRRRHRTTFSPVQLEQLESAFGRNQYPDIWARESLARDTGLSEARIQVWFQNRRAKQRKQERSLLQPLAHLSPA
Chain of PROP1 (Homo sapiens, UniProt O75360 56-141, F88S) (O75360 56-141 F88S): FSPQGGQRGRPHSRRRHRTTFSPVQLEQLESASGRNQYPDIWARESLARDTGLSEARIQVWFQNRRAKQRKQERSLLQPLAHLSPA
Chain of HESX1 (Homo sapiens, UniProt Q9UBX0 95-180, R109Q) (Q9UBX0 95-180 R109Q): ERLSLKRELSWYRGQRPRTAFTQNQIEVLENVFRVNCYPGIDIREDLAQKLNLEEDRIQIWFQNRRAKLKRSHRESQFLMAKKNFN
Chain of HESX1 (Homo sapiens, UniProt Q9UBX0 95-180, F115L) (Q9UBX0 95-180 F115L): as the sequence (Q9UBX0 95-180 R109Q) above, with Q15R, F21L counted along it
Chain of HESX1 (Homo sapiens, UniProt Q9UBX0 95-180) (Q9UBX0 95-180): as the sequence (Q9UBX0 95-180 R109Q) above, with Q15R counted along it
Chain of HESX1 (Homo sapiens, UniProt Q9UBX0 95-180, R165K) (Q9UBX0 95-180 R165K): as the sequence (Q9UBX0 95-180 R109Q) above, with Q15R, R71K counted along it
Chain of PROP1 (Homo sapiens, UniProt O75360 56-141, R99H) (O75360 56-141 R99H): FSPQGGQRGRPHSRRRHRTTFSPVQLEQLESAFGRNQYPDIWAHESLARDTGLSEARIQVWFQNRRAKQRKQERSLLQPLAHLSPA
Chain of HESX1 (Homo sapiens, UniProt Q9UBX0 95-180, P111T) (Q9UBX0 95-180 P111T): as the sequence (Q9UBX0 95-180 R109Q) above, with Q15R, P17T counted along it
Chain of VAX1 (Homo sapiens, UniProt Q5SQQ9 86-172, K157R) (Q5SQQ9 86-172 K157R): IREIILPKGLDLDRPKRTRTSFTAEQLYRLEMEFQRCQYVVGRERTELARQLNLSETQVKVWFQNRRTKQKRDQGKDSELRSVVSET
Chain of VAX1 (Homo sapiens, UniProt Q5SQQ9 86-172) (Q5SQQ9 86-172): as the sequence (Q5SQQ9 86-172 K157R) above, with R72K counted along it
Chain of VAX1 (Homo sapiens, UniProt Q5SQQ9 86-172, T142I) (Q5SQQ9 86-172 T142I): as the sequence (Q5SQQ9 86-172 K157R) above, with T57I, R72K counted along it
Chain of ALX3 (Homo sapiens, UniProt O95076 139-225, N203S) (O95076 139-225 N203S): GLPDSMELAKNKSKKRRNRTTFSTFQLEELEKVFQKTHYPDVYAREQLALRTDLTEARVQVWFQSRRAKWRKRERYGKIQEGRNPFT
Chain of ALX3 (Homo sapiens, UniProt O95076 139-225) (O95076 139-225): as the sequence (O95076 139-225 N203S) above, with S65N counted along it
Chain of ALX3 (Homo sapiens, UniProt O95076 139-225, L168V) (O95076 139-225 L168V): as the sequence (O95076 139-225 N203S) above, with L30V, S65N counted along it
Chain of ALX3 (Homo sapiens, UniProt O95076 139-225, N203Q) (O95076 139-225 N203Q): as the sequence (O95076 139-225 N203S) above, with S65Q counted along it
Chain of ALX3 (Homo sapiens, UniProt O95076 139-225, L168Q) (O95076 139-225 L168Q): as the sequence (O95076 139-225 N203S) above, with L30Q, S65N counted along it

Take CTTGGCGA: the binding signal with HESX1 [1] was 6.46 upbm affinity estimate (log intensity, higher = more binding, comparable within an allelic series); in the assay with HESX1 [2], 6.46 upbm affinity estimate (log intensity, higher = more binding, comparable within an allelic series); with PROP1 [3] it was 6.63 upbm affinity estimate (log intensity, higher = more binding, comparable within an allelic series); with HESX1 [4] it was 6.48 upbm affinity estimate (log intensity, higher = more binding, comparable within an allelic series); with PROP1 [5], 6.61 upbm affinity estimate (log intensity, higher = more binding, comparable within an allelic series); with HESX1 [6] it was 6.51 upbm affinity estimate (log intensity, higher = more binding, comparable within an allelic series). For the same sequence, the binding signal is 6.64 upbm affinity estimate (log intensity, higher = more binding, comparable within an allelic series) with PROP1 [7] and 6.53 upbm affinity estimate (log intensity, higher = more binding, comparable within an allelic series) with HESX1 [8].

With CCGAGTCG, the binding signal with HESX1 [1] was 6.6 upbm affinity estimate (log intensity, higher = more binding, comparable within an allelic series); in the assay with HESX1 [2], 6.58 upbm affinity estimate (log intensity, higher = more binding, comparable within an allelic series); in the assay with HESX1 [4], 6.45 upbm affinity estimate (log intensity, higher = more binding, comparable within an allelic series); with HESX1 [6], 6.56 upbm affinity estimate (log intensity, higher = more binding, comparable within an allelic series); with HESX1 [8] it was 6.36 upbm affinity estimate (log intensity, higher = more binding, comparable within an allelic series).

For AGAGGAGC, the binding signal is 6.5 upbm affinity estimate (log intensity, higher = more binding, comparable within an allelic series) with HESX1 [1]; 6.51 upbm affinity estimate (log intensity, higher = more binding, comparable within an allelic series) in the assay with HESX1 [2]; 6.44 upbm affinity estimate (log intensity, higher = more binding, comparable within an allelic series) with HESX1 [4]; 6.47 upbm affinity estimate (log intensity, higher = more binding, comparable within an allelic series) with HESX1 [6]; 6.59 upbm affinity estimate (log intensity, higher = more binding, comparable within an allelic series) in the assay with HESX1 [8].

Take GCGTGGCC: the binding signal was 6.46 upbm affinity estimate (log intensity, higher = more binding, comparable within an allelic series) with HESX1 [1]; 6.31 upbm affinity estimate (log intensity, higher = more binding, comparable within an allelic series) with HESX1 [2]; 6.39 upbm affinity estimate (log intensity, higher = more binding, comparable within an allelic series) with HESX1 [4]; 7.21 upbm affinity estimate (log intensity, higher = more binding, comparable within an allelic series) in the assay with VAX1 [9]; 6.37 upbm affinity estimate (log intensity, higher = more binding, comparable within an allelic series) with HESX1 [6]; 6.39 upbm affinity estimate (log intensity, higher = more binding, comparable within an allelic series) in the assay with HESX1 [8]. In addition, the binding signal in the assay with VAX1 [10] is 7.36 upbm affinity estimate (log intensity, higher = more binding, comparable within an allelic series); with VAX1 [11], 6.97 upbm affinity estimate (log intensity, higher = more binding, comparable within an allelic series).

CACGGCTC: the binding signal with HESX1 [1] was 6.57 upbm affinity estimate (log intensity, higher = more binding, comparable within an allelic series); in the assay with HESX1 [2], 6.56 upbm affinity estimate (log intensity, higher = more binding, comparable within an allelic series); with HESX1 [4], 6.55 upbm affinity estimate (log intensity, higher = more binding, comparable within an allelic series); in the assay with HESX1 [6], 6.58 upbm affinity estimate (log intensity, higher = more binding, comparable within an allelic series); in the assay with HESX1 [8], 6.53 upbm affinity estimate (log intensity, higher = more binding, comparable within an allelic series).

In the case of AGCCGAGC, the binding signal is 6.4 upbm affinity estimate (log intensity, higher = more binding, comparable within an allelic series) with HESX1 [1]; 6.26 upbm affinity estimate (log intensity, higher = more binding, comparable within an allelic series) with HESX1 [2]; 6.48 upbm affinity estimate (log intensity, higher = more binding, comparable within an allelic series) with HESX1 [4]; 6.46 upbm affinity estimate (log intensity, higher = more binding, comparable within an allelic series) in the assay with HESX1 [6]; 6.45 upbm affinity estimate (log intensity, higher = more binding, comparable within an allelic series) with HESX1 [8].

Consider CAAGCCGC, for which the binding signal in the assay with HESX1 [1] was 6.58 upbm affinity estimate (log intensity, higher = more binding, comparable within an allelic series); with HESX1 [2], 6.44 upbm affinity estimate (log intensity, higher = more binding, comparable within an allelic series); with PROP1 [3] it was 6.56 upbm affinity estimate (log intensity, higher = more binding, comparable within an allelic series); with HESX1 [4], 6.54 upbm affinity estimate (log intensity, higher = more binding, comparable within an allelic series); with PROP1 [5], 6.8 upbm affinity estimate (log intensity, higher = more binding, comparable within an allelic series); with HESX1 [6], 6.58 upbm affinity estimate (log intensity, higher = more binding, comparable within an allelic series). Besides, the binding signal with PROP1 [7] was 6.57 upbm affinity estimate (log intensity, higher = more binding, comparable within an allelic series); in the assay with HESX1 [8], 6.56 upbm affinity estimate (log intensity, higher = more binding, comparable within an allelic series).

As to AGTCGCGC, the binding signal in the assay with HESX1 [1] is 6.38 upbm affinity estimate (log intensity, higher = more binding, comparable within an allelic series); with HESX1 [2] it was 6.32 upbm affinity estimate (log intensity, higher = more binding, comparable within an allelic series); in the assay with HESX1 [4], 6.51 upbm affinity estimate (log intensity, higher = more binding, comparable within an allelic series); in the assay with VAX1 [9], 7.29 upbm affinity estimate (log intensity, higher = more binding, comparable within an allelic series); with HESX1 [6] it was 6.45 upbm affinity estimate (log intensity, higher = more binding, comparable within an allelic series); with HESX1 [8] it was 6.58 upbm affinity estimate (log intensity, higher = more binding, comparable within an allelic series). For the same sequence, the binding signal with VAX1 [10] is 7.12 upbm affinity estimate (log intensity, higher = more binding, comparable within an allelic series); in the assay with VAX1 [11], 7.18 upbm affinity estimate (log intensity, higher = more binding, comparable within an allelic series).

Turning to CACTGGAG, the binding signal with HESX1 [1] is 6.53 upbm affinity estimate (log intensity, higher = more binding, comparable within an allelic series); with HESX1 [2] it was 6.53 upbm affinity estimate (log intensity, higher = more binding, comparable within an allelic series); in the assay with HESX1 [4] it was 6.58 upbm affinity estimate (log intensity, higher = more binding, comparable within an allelic series); with HESX1 [6], 6.6 upbm affinity estimate (log intensity, higher = more binding, comparable within an allelic series); with HESX1 [8], 6.61 upbm affinity estimate (log intensity, higher = more binding, comparable within an allelic series).

Consider CCGGCCGA, for which the binding signal was 6.49 upbm affinity estimate (log intensity, higher = more binding, comparable within an allelic series) with HESX1 [1]; 6.45 upbm affinity estimate (log intensity, higher = more binding, comparable within an allelic series) in the assay with HESX1 [2]; 6.73 upbm affinity estimate (log intensity, higher = more binding, comparable within an allelic series) with PROP1 [3]; 6.51 upbm affinity estimate (log intensity, higher = more binding, comparable within an allelic series) with HESX1 [4]; 6.72 upbm affinity estimate (log intensity, higher = more binding, comparable within an allelic series) with PROP1 [5]; 6.49 upbm affinity estimate (log intensity, higher = more binding, comparable within an allelic series) in the assay with HESX1 [6]. For the same sequence, the binding signal was 6.59 upbm affinity estimate (log intensity, higher = more binding, comparable within an allelic series) with PROP1 [7] and 6.54 upbm affinity estimate (log intensity, higher = more binding, comparable within an allelic series) in the assay with HESX1 [8].

Take CGCCCAAG: the binding signal with HESX1 [1] was 6.57 upbm affinity estimate (log intensity, higher = more binding, comparable within an allelic series); with HESX1 [2], 6.59 upbm affinity estimate (log intensity, higher = more binding, comparable within an allelic series); with ALX3 [12], 7.75 upbm affinity estimate (log intensity, higher = more binding, comparable within an allelic series); with ALX3 [13] it was 7.67 upbm affinity estimate (log intensity, higher = more binding, comparable within an allelic series); with HESX1 [4], 6.54 upbm affinity estimate (log intensity, higher = more binding, comparable within an allelic series); in the assay with ALX3 [14] it was 7.8 upbm affinity estimate (log intensity, higher = more binding, comparable within an allelic series). The binding signal with HESX1 [6] is 6.5 upbm affinity estimate (log intensity, higher = more binding, comparable within an allelic series); with ALX3 [15], 7.74 upbm affinity estimate (log intensity, higher = more binding, comparable within an allelic series); with HESX1 [8], 6.55 upbm affinity estimate (log intensity, higher = more binding, comparable within an allelic series); with ALX3 [16] it was 7.78 upbm affinity estimate (log intensity, higher = more binding, comparable within an allelic series).
